From PubChem
IL-1B inflam inh = qHTS for Inhibitors of Inflammasome Signaling: IL-1-beta AlphaLISA Primary Screen | THP-1 LPS/ATP IL-1B secretion, AlphaLISA, 16 h; stronger effect = lower value | activity change, % at 57.5 µM | AID 743279, 2014 | 360,000 tested, 4.7% active; in the data active = activity change below about -50%; inconclusive = mostly about -30% to -49%
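THP-1 cells pretreated 1 hr with compounds (up to 57.5 uM final), then stimulated with LPS (250 ng/mL final) plus ATP (1.25 mM final); secreted IL-1B measured by AlphaLISA after 16 hr, decreased signal indicating inhibition.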
ELG1 repair inh = qHTS screen for small molecules that inhibit ELG1-dependent DNA repair in human embryonic kidney (HEK293T) cells expressing luciferase-tagged ELG1; HEK293T ELG1-luciferase reporter, luminescence, 16 h; DNA damage induced by 5-fluorouridine; Potency, µM (highest dose often 46.1 µM), for inactives: at the top dose activity change, negative = inhibition, most hits filed as inhibitors; AID 504467, 2011; 330,000 tested, 2.3% active; also: potency is read from the fitted curve at half-maximal effect; nearly all actives have a fitted effect of over 55% in size
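In this reporter screen, reduction of luminescence relative to DMSO vehicle indicated activity. Compounds and 5-fluorouridine were added together to 2,000 cells per well, incubated for 16 hr at 37 °C, then developed with ONE-Glo.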
HT1080NT lethal = qHTS for induction of synthetic lethality in tumor cells producing 2HG: qHTS for the HT-1080-NT fibrosarcoma cell line; AID 686970, 2013; HT-1080-NT fibrosarcoma viability, CellTiter-Glo ATP luminescence, 48 h; Potency, µM (series often up to 46.1 µM), inactives show at the top dose activity, negative = less viability, actives largely listed as cytotoxic; 360,000 tested, 1.6% active;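 also: NT is the 2HG producing partner of a matched IDH1 knockdown line; potency is read from the fitted curve at half-maximal effect; 0% = DMSO-treated cells and -100% = media-only wells without cells; nearly all actives have a fitted effect of over 55% in size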
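A 48-hour cytotoxicity screen used HT-1080-NT cells plated 2 hours before compound delivery. ATP-based CellTiter-Glo luminescence measured viability, normalized to DMSO and no-cell controls.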
TDP1 cell noCPT = qHTS for Inhibitors of human tyrosyl-DNA phosphodiesterase 1 (TDP1): qHTS in cells in absence of CPT; 420,000 tested, 15% active; DT40 Tdp1-/- hTDP1 cells, no CPT, ATP luminescence, 48 h; Potency, µM (series often up to 46.2 µM), inactives show at the highest dose activity change, negative = growth inhibition, most hits filed as inhibitors; AID 686978, 2013; also: potency is read from the fitted curve at half-maximal effect; nearly all actives have a fitted effect of over 55% in size
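Growth of hTDP1-complemented DT40 Tdp1-knockout cells is measured by ATP luminescence after at least 48 hr compound exposure at 37 °C, with DMSO substituting for the 20 nM CPT used in the parallel screen.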
DT40 TDP1 CPT = qHTS for Inhibitors of human tyrosyl-DNA phosphodiesterase 1 (TDP1): qHTS in cells in presence of CPT. chicken DT40 Tdp1-/-;hTDP1 cells + 20 nM CPT, ATP luminescence, 48 h. Potency, µM (series often up to 46.2 µM), for the others: top-dose activity change, negative = growth inhibition, most hits filed as inhibitors. 420,000 tested, 12% active. AID 686979, 2013; also: potency is read from the fitted curve at half-maximal effect; nearly all actives have a fitted effect of over 55% in size
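Chicken DT40 Tdp1-/- cells complemented with human TDP1, 400 cells/well, exposed to compounds plus 20 nM camptothecin for at least 48 h at 37 C; viability read as ATP content by CellTiter-Glo luminescence.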
HT1080 IDH1KD tx = qHTS for induction of synthetic lethality in tumor cells producing 2HG: qHTS for the HT-1080-IDH1KD cell line; 360,000 tested, 2% active; AID 686971, 2013; HT-1080 IDH1 knockdown viability, ATP luminescence, 48 h; Potency, µM (highest dose often 46.1 µM), without a hit: at the top dose activity, negative = toxicity, most hits filed as cytotoxic;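 also: potency is read from the fitted curve at half-maximal effect; 0% = DMSO wells and -100% = cell-free medium wells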
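% activity derives from luminescence (CellTiter-Glo), normalised to DMSO and no-cell wells. HT-1080-IDH1KD cells, 750/well, had 48 h compound exposure at 37 °C.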
Numbers without * were called inactive; ? = inconclusive; · = not tested or not shown; [ ] = remark or other dose. In the library only some 19% were active in any assay of this set; here they are far more common. Unless noted, calls follow the shape of the dose curve; as a rule, active = well fitted curve in the direction sought with a large enough effect; inconclusive = small, poorly fitted or top-dose-only effect, or another doubt; inactive = no such curve, though single readings can be large; an effect the other way counts as inactive or inconclusive. Unless noted, % is scaled to controls: 0 for no effect and ±100 for the full control effect.

SMILES | IL-1B inflam inh | ELG1 repair inh | HT1080NT lethal | TDP1 cell noCPT | DT40 TDP1 CPT | HT1080 IDH1KD tx
COc1ccc(C(=O)NCC(c2cccnc2)N2CCN(c3ccccc3)CC2)cc1OC (centres undefined) | 21 | -10% | 0% | -21% | ? | -8%
COC(=O)[C@]1(C)N[C@H](CN(C)C(=O)c2ccccc2)[C@@H]2C(=O)N(C)C(=O)[C@@H]21 | 48 | 8% | 17% | -12% | -13% | 10%
CCN(C(=O)CSc1ccc(S(=O)(=O)N2CCOCC2)cn1)c1ccccc1 | -21 | 5% | 4% | 16µM* | ? | -13%
O=c1oc2ccccc2nc1/C=C(O)/C=C\c1ccccc1 | -54* | 33% | 0% | 23µM* | 15µM* | 13%
CCOc1ccc2[nH]c(=O)c(CN(Cc3cccs3)Cc3nnnn3C(C)(C)CC)cc2c1 | ? | ? | 0% | 16µM* | 16µM* | -7%
CCOC(=O)c1ccc(CNC(=O)CSc2nnc(-c3ccncc3)o2)cc1 | 0 | 0% | -4% | -3% | 10% | 2%
O=C(NCC(c1ccccc1Cl)N1CCCC1)C1CCN(C(=O)Nc2ccccc2)CC1 (centres undefined) | 10 | 6% | 17% | 7% | -8% | 2%
O=C(c1ccc(Cl)cc1)[C@@H]1[C@@H]2C(=O)N(c3cccc4ccccc34)C(=O)[C@@H]2C2c3ccccc3C=NN21 (some centres undefined) | -9 | 1% | -7% | 9% | ? | -4%
CC(=O)c1ccc(N2CCN(C(=O)c3cccc(Oc4ccccc4)c3)CC2)cc1 | 1 | -11% | -25% | 18µM* | 16µM* | -22%
COc1nc(C)nc(C)c1Oc1ccc(Cl)cc1Cl | · | -4% | -10% | -27% | -6% | -3%
CCOC(=O)N1CCN(S(=O)(=O)c2ccc(OCC)c3ccccc23)CC1 | -80* | -8% | -7% | 23µM* | 16µM* | ?
CC(C)Oc1ccc(S(=O)(=O)N2CCOCC2)cc1NC(=O)C1=NN(c2ccccc2)C(=O)CC1 | 0 | 10µM* | -4% | ? | ? | -1%
O=C(CCCCn1c(=O)c2ccccc2n(Cc2ccccc2F)c1=O)NC1CCN(Cc2ccccc2)CC1 | -6 | ? | 15% | 16µM* | ? | 9%
CC1=CC(=O)C=CC1=Nc1ccc(N(C)C)cc1 | -121* | · | ? | 0.92µM* | 1µM* | ?
Cc1ccc(S(=O)(=O)N2CCN(C(C)C(=O)Nc3ccccc3-c3ccccc3)CC2)cc1 (centres undefined) | 0 | -9% | -3% | 16µM* | ? | -7%
COc1cc(C(=O)N2CC(=O)Nc3ccccc32)cc(OC)c1OC | 63 | · | ? | 8.2µM* | 8.2µM* | ?
O=C(NN=C(c1ccccc1)c1ccccn1)c1ccccc1 | -99* | ? | -20% | 0.92µM* | 1µM* | ?
Nc1nonc1-c1nc2ccccc2n1Cc1ccc(F)cc1Cl | ? | 18% | -2% | 21µM* | 21µM* | -2%
CCCCCCC(=O)N1C/C=C\C(c2ccc(OC)cc2)N(Cc2ccc(F)cc2)C(=O)[C@H]1Cc1ccccc1 (some centres undefined) | -4 | 24% | -23% | 18µM* | 18µM* | ?
CC1=CC(=O)C2(C)C(C)=C(C)C12C (centres undefined) | -8 | · | 5% | -19% | -9% | 9%
CC(C)c1ccc(Nc2nc(Cl)nc(Cl)n2)cc1 | 3 | 9% | -6% | ? | -14% | -6%
Cc1cc(C)c2cc(CN(Cc3ccco3)C(=S)NCC3CCCO3)c(=O)[nH]c2c1 (centres undefined) | 0 | ? | -8% | 16µM* | 18µM* | -10%
O=C(COc1ccc(-c2ccccc2)cc1)N1CCN(S(=O)(=O)Cc2ccccc2)CC1 | 22 | ? | -23% | 15µM* | 23µM* | ?
Cn1c(N2CCCC2)nc2c1c(=O)n(Cc1ccc(Cl)cc1)c(=O)n2C | -17 | 21µM* | -12% | ? | ? | -8%
CN(C)CCNc1cnn(-c2ccccc2)c(=O)c1Cl | 27 | -2% | 4% | -5% | -1% | -4%
SMILES | IL-1B inflam inh | ELG1 repair inh | HT1080NT lethal | TDP1 cell noCPT | DT40 TDP1 CPT | HT1080 IDH1KD tx
O=C(CCn1cnc(-c2ccccc2)c1-c1ccccc1)N/N=C/c1ccccc1O | 230 | -12% | 13µM* | 4.6µM* | 5.2µM* | 15µM*
COc1cccc(/C=C2\SC(=S)N(CCCC(=O)Nc3cc(C)on3)C2=O)c1 | -13 | 2% | -1% | -6% | -27% | 4%
COc1cc(OC)c(NS(=O)(=O)c2cc(Br)cnc2N)cc1Cl | 22 | 7% | -13% | -2% | -12% | -21%
CCCOc1ccc(C2CC(=O)Nc3c2c(=O)n(C)c(=O)n3C)cc1OC (centres undefined) | · | · | · | -13% | 8% | ·
CCN(CC(=O)Nc1c(F)cccc1F)C(=O)c1cnccn1 | 8 | 8% | 10% | 7% | 0% | 18%
COc1ccccc1NC(=S)NC1CC2CCC1C2 (centres undefined) | -28 | 11% | -6% | ? | -16% | 1%
C#CC(=O)CC1(CN(Cc2ccccc2)C(=O)OC(C)(C)C)CCCCC1 | ? | · | -13% | 10µM* | 12µM* | -11%
CCCC(O)(c1ccc(Cl)cc1)C(CN1CCOCC1)c1ccccc1 (centres undefined) | 37 | -23% | 13% | ? | ? | 3%
Cc1ccc(/C=N/NC(=O)c2cccs2)cc1[N+](=O)[O-] | -2 | ? | 16% | 16µM* | 12µM* | 16%
COc1ccc(CN2C(=O)NC3(CCCC3)C2=O)cc1F | 15 | 6% | 25% | 25% | 23% | 23%
C=CCn1c(SCC(=O)N2CCc3ccccc3C2)nc2sc(C)c(C)c2c1=O | -6 | ? | -4% | ? | 18µM* | 1%
Cn1cc(C(=O)NCc2ccc(Cl)cc2)c(=O)c2cc(S(=O)(=O)N3CCCCCC3)ccc21 | · | · | · | 16µM* | ? | ·
CCOC(=O)C1(CCOc2ccccc2)CCN(Cc2ccc(OC)c(O)c2)CC1 | -52* | ? | 11% | ? | 16µM* | 0%
CCN1CCN(CCCNC(=O)c2cc3c(s2)-c2c(C)cccc2OC3)CC1 | · | · | · | 5.8µM* | 4.6µM* | ·
COc1ccc(CNC(=S)NCc2ccc(F)cc2)cc1 | 10 | -3% | 6% | -11% | -9% | 12%
CCOC1=C2[C@H]([C@H]3C(=O)N(c4ccccc4)C(=O)[C@H]3C1)[C@@H](C(C)C)N(S(=O)(=O)c1ccc(C)cc1)[C@H]2c1ccccc1 | 0 | · | 18% | ? | ? | 20%
CCN(CC)S(=O)(=O)c1ccc(C(=O)Nc2cccc(C)c2)cc1 | ? | ? | -15% | -20% | ? | -3%
Nc1nonc1-n1nnc(C(=O)N/N=C/c2cccc(Cl)c2)c1-c1cccs1 | ? | ? | -8% | -10% | -26% | -22%
